{"source": "PubChem BioAssay AID720518", "about": "(National Center for Advancing Translational Sciences (NCATS), 2013)", "note": "Results filed as inconclusive are left out. Unmarked numbers belong to inactive results. Calls follow the shape of the full dose curve.", "data": [{"experiment": "qHTS for Inhibitors of Cell Surface uPA Generation: Wild-type Protective Antigen (WT-PrAg) Counterscreen for Cherry-picked Compounds; also: 0% is about no effect", "settings": "cells, WT protective antigen toxicity counterscreen; series mostly up to 115 µM; activity (protection): at the top concentration", "units": {"activity (protection)": "%"}, "values": [{"smiles": "Cc1noc(C)c1COc1ccc(C(=O)O)cc1", "activity (protection)": -0.888}, {"smiles": "COc1ccccc1CN1CC(C(=O)NCc2cccc(C)n2)CCC1=O", "note": "(stereo not given)", "activity (protection)": -1.44}, {"smiles": "O=[N+]([O-])c1ccc(SCc2ccncc2)nc1", "activity (protection)": -0.691}, {"smiles": "COc1ccc(CC(=O)Nc2nc(C)cs2)cc1OC", "activity (protection)": -2.07}, {"smiles": "CCc1c(C)sc(NC(=S)N2CC(C)OC(C)C2)c1C(=O)OC", "note": "(stereo not given)", "activity (protection)": 0.312}, {"smiles": "CC(C)(C)OC(=O)C[C@@H]1C/C=C\\C[C@@H](CC(=O)N(CCO)Cc2ccccc2)C(=O)N[C@H](Cc2c[nH]c3ccccc23)COC1=O", "activity (protection)": -2.13}, {"smiles": "Cc1ccc(C)c(S(=O)(=O)Nc2ccccc2C(=O)Nc2cc(C)on2)c1", "activity (protection)": -1.99}, {"smiles": "COc1ccc(NS(=O)(=O)c2cc3c(cc2C)NC(=O)CO3)c(OC)c1", "activity (protection)": -1.08}, {"smiles": "c1cncc(C2CCCCN2)c1", "note": "(stereo not given)", "activity (protection)": 0.201}, {"smiles": "COc1cc(CNCc2ccc3c(c2)OCO3)c([N+](=O)[O-])cc1OC", "activity (protection)": 0.0004}, {"smiles": "O=C(CCCC(=O)N1CCN(c2ccccc2F)CC1)c1ccccc1", "activity (protection)": 0.0653}, {"smiles": "COc1ncnc(NS(=O)(=O)c2ccc(N)cc2)c1OC", "activity (protection)": 0.0309}, {"smiles": "CC(C)C(NC(=O)Cc1ccccc1)C(=O)N1CCN(c2cccc(Cl)c2)CC1", "note": "(stereo not given)", "activity (protection)": -2.55}, {"smiles": "Cc1ccc(NC(=O)C(C)S)cc1", "note": "(stereo not given)", "activity (protection)": -2.35}, {"smiles": "O=C(c1ccc(NC(=S)NCc2ccc(Cl)cc2)cc1)N1CCCCC1", "activity (protection)": -1.71}, {"smiles": "Cc1ccc(/C=C/C(=O)O)cc1S(=O)(=O)N1CCc2ccccc21", "activity (protection)": -1.49}, {"smiles": "CC1(C)CC2(CC(c3ccccc3)Oc3cc(O)ccc32)NC(=S)N1", "note": "(stereo not given)", "activity (protection)": -0.912}, {"smiles": "COC(=O)c1ccc(N2CCN(c3ccccc3)CC2)c(NC(=O)C2CC2)c1", "activity (protection)": -0.466}, {"smiles": "CN(C)S(=O)(=O)c1cccc(C(=O)OCC(=O)NCc2ccc3c(c2)OCO3)c1", "activity (protection)": -0.183}, {"smiles": "Cc1ccc(N=C2SCCCN2C(=O)c2cccc(N3C(=O)CCC3=O)c2)cc1Cl", "activity (protection)": -1.92}, {"smiles": "O=C(O)CSc1nnc(COc2ccccc2)n1-c1ccccc1", "activity (protection)": -0.315}, {"smiles": "CCOc1ccc(NC(=S)N2CCC(c3ccc(C)cc3)C2)cc1", "note": "(stereo not given)", "activity (protection)": -1.3}, {"smiles": "COc1ccc(/C(C)=N/N2CCOCC2)c(O)c1", "activity (protection)": 1.21}, {"smiles": "CC(C)NC(=O)NC(=O)CN1C(=O)NC(Cc2c[nH]c3ccccc23)C1=O", "note": "(stereo not given)", "activity (protection)": -0.356}, {"smiles": "COc1ccc(Cl)cc1NC(=O)CSc1nc(=O)n(CCN(C)C)c2c1CCCC2", "activity (protection)": -2.67}, {"smiles": "COCCN1C(=O)C(=O)/C(=C(/O)c2ccc(S(=O)(=O)N3CCOCC3)cc2)C1c1cccc([N+](=O)[O-])c1", "note": "(stereo not given)", "activity (protection)": -1.23}, {"smiles": "CCC(=O)Nc1nc(-c2cc([N+](=O)[O-])cs2)cs1", "activity (protection)": 0.561}, {"smiles": "CS(=O)(=O)Nc1cccc(C2=NN(S(=O)(=O)c3ccccc3)C(c3ccco3)C2)c1", "note": "(stereo not given)", "activity (protection)": -0.967}, {"smiles": "O=C(NCCS(=O)(=O)N1CCC2(CC1)OCCO2)c1ccc(F)cc1", "activity (protection)": 0.583}, {"smiles": "O=P1(NCCCl)OCCCN1CCCl", "note": "(stereo not given)", "activity (protection)": 0.18}, {"smiles": "COC(=O)/C(C#N)=C\\c1c(OC)[nH]c2ccccc12", "activity (protection)": -0.248}, {"smiles": "O=C(COC(=O)Cn1cnc2ccccc21)NCc1ccc(F)cc1", "activity (protection)": 0.472}, {"smiles": "C=CCn1c(C)cc(C(=O)COC(=O)/C=C/c2cccc(OC)c2)c1C", "activity (protection)": -1.08}, {"smiles": "Cn1cccc1Cc1nnc(SCC(=O)Nc2ccc3c(c2)OCCO3)n1-c1ccc(F)cc1", "activity (protection)": -1.41}, {"smiles": "Cc1ccc(-n2nc3c(c2NC(=O)c2ccc4c(c2)OCO4)CS(=O)C3)c(C)c1", "note": "(stereo not given)", "activity (protection)": 2.92}, {"smiles": "COC(=O)C1C(=O)c2c([nH]c(C(=O)OC3CCCCC3)c2C)CC1C", "note": "(stereo not given)", "activity (protection)": 0.16}, {"smiles": "Cc1cc(C)n2nc(CNS(=O)(=O)c3ccc(F)c(C)c3)nc2n1", "activity (protection)": -0.539}, {"smiles": "C=CCNC(=S)NCC=C", "activity (protection)": 1.06}, {"smiles": "Cc1ccc(S(=O)(=O)Nc2nc(C)cc(N/N=C/c3ccc(O)cc3)n2)cc1", "activity (protection)": -1.92}, {"smiles": "C[n+]1c2cc(N)ccc2cc2ccc(N)cc21", "activity (protection)": -2.06}]}]}
